Data published in PMC8384837, “Expanding the binding specificity for RNA recognition by a PUF domain”.

Each sequence was assayed against PUM1 PUF domain R5-GWL (Homo sapiens, UniProt Q14671 828-1176, C1007G;R1008W;Q1011L) (assay: yeast three-hybrid, YBZ-1, SC-Leu-His + 0.5 mM 3-AT, 4 days). Details: tags: N-Gal4 AD-HA kept; label: inside an RPR1-promoter hybrid RNA with tandem MS2 sites; ssRNA.
Outline: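 Repeat regions from input (SC-Leu) and selection (SC-Leu-His + 0.5 mM 3-AT) plates were PCR-amplified and Illumina-sequenced after four days of growth. The cells were strain YBZ-1 with a LexA–MS2 coat fusion and a HIS3 reporter, co-expressing Pumilio-1 PUF domain libraries and matching RNA elements from a centromeric plasmid. The interaction score is the log change in variant frequency from input to selection, taken in log2 with a pseudocount of 1 for absent variants.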

Sequence of PUM1 PUF domain R5-GWL (Q14671 828-1176 C1007G/R1008W/Q1011L): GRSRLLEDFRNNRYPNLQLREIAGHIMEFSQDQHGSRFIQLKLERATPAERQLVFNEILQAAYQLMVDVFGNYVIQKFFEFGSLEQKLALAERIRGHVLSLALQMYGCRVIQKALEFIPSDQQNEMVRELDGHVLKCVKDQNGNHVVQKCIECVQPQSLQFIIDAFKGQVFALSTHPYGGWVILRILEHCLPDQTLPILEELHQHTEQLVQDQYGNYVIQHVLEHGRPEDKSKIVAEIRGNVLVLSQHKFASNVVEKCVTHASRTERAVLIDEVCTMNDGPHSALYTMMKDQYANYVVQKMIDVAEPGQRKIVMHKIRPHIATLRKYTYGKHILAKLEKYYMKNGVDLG

Sequence | binding signal
GGCUAGAACUAGUGGAUCCCCCGGCGCCCGGCGGCUCGAGCCCGGGUAAGUGUUAAUAGUCUGCAUGCCGCCGGGCGCCAUGCCUGCAGGUCGACUCUAGAAAACAUG | 3.36 log2 enrichment (interaction score)
GGCUAGAACUAGUGGAUCCCCCGGCGCCCGGCGGCUCGAGCCCGGGUAAGUGUGAAUAGUCUGCAUGCCGCCGGGCGCCAUGCCUGCAGGUCGACUCUAGAAAACAUG | 3.27 log2 enrichment (interaction score)
GGCUAGAACUAGUGGAUCCCCCGGCGCCCGGCGGCUCGAGCCCGGGUAAGUGUAAAUAGUCUGCAUGCCGCCGGGCGCCAUGCCUGCAGGUCGACUCUAGAAAACAUG | 2.66 log2 enrichment (interaction score)
